The entries come from a sample that favours hits as a whole.
Algae TAG accum – algal TAG accumulation induction. Chlamydomonas reinhardtii TAG, Nile Red fluorescence, 72 h. calls only at 10 µM (by protocol). hit rate 0.84% among 44,000; call rule not given here;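 also: hits raise Nile Red signal meaning more stored TAG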
Starred values were filed as active, the others as inactive; i = inactive; + = active, no number.

SMILES	Algae TAG accum
CCC(C)N1CCN(CC2CC3C=CC2C3)CC1 (stereo not given)	i
CCOC(=O)N1CCN(C(=N)C(C(C)=O)=C(C)O)CC1	i
COc1ccc(Nc2nc(N)nc(CN(C)C3CCCCC3)n2)cc1	i
NC(=O)c1ccccc1NC(=O)c1ccc(Cl)cc1[N+](=O)[O-]	i
CC(Oc1ccccc1)C(=O)NCc1ccc(Cl)cc1 (stereo not given)	i
CC(C)NC(=O)c1ccccc1NC(=O)c1ccc(F)cc1	i
O=C(Nc1ccccc1C(=O)Nc1ccccc1Cl)c1ccncc1	+
Cc1ccc(S(=O)(=O)n2cccn2)cc1	+
O=C1CC(N2CCC(C(O)(c3ccccc3)c3ccccc3)CC2)C(=O)N1c1ccc(F)cc1 (stereo not given)	+
COc1cc(CN2CCN(C(=O)c3ccc(-c4ccccc4)cc3)CC2)cc(OC)c1O	i
CCN(CCNc1ccc([N+](=O)[O-])cc1)S(=O)(=O)c1ccccc1	i
Cc1ccc(OCCCn2ccnc2)c(Br)c1	+
Cn1ccnc1SCC(=O)c1ccc(O)c(O)c1	i
Cc1ccc(NC(=O)CSc2nnc(-c3ccc(Cl)cc3Cl)n2N)c(C)c1	+
COc1ccc(NC(=O)c2ccccc2I)cc1	i
CC(=O)Nc1ccc(NC(=O)COc2ccc(C)c(C)c2)cc1	i
Cc1ccc(OCCCN2CCOCC2)cc1C	i
C=C(C)CN(CC)C(=O)C1CCN(Cc2cccnc2)CC1	i
CCOc1c(Cl)cc(C(=O)Nc2cccc([N+](=O)[O-])c2)cc1Cl	+
CN(C)Cc1cc(Cl)ccc1O	i
O=C(Nc1ccc2oc(-c3cccnc3)nc2c1)c1ccncc1	i
CCC(C)c1ccccc1NC(=O)COC (stereo not given)	i
Brc1cccc(OCCCCN2CCCC2)c1	i
O=[N+]([O-])c1ccc(CN2CCN(C3CCCCC3)CC2)cc1	i
CC(=O)N(C1=C(Nc2ccccc2)C(=O)c2ccccc2C1=O)c1ccccc1	+
SMILES	Algae TAG accum
O=C(Nc1cccc(Cl)c1)c1ccc([N+](=O)[O-])cc1Cl	i
CCN(C(=O)Cc1ccc(F)cc1)C1CCCCC1	i
Cc1ccc(S(=O)(=O)Nc2ccc(C(=O)CC(=O)Nc3ccccc3)cc2)cc1	i
CN1CCN(CCOc2ccc(C(C)(C)c3ccccc3)cc2)CC1	+
C=CCc1cc(C)ccc1OCCCCN1CCCC1	i
COc1ccc(CNC2CCCC2)cc1C	i
COc1ccc(OC)c(NC(N)=Nc2nc(C)cc(=O)[nH]2)c1	i
CCCCOc1ccc(CN2CCN(c3ccc([N+](=O)[O-])cc3)CC2)cc1	+
Cc1ccc(NC(=O)c2ccccc2F)cc1Cl	i
CC(C)(C)c1ccc(C(=O)N2CCCCCC2)cc1	i
O=C(Cc1ccccc1)Nc1ccc2c(c1)OCCO2	i
CN(C)CC1C(=O)N(c2ccccc2)N(c2ccccc2)C1=O	i
CCc1ccccc1NC(=O)C(C)SCc1ccccc1 (stereo not given)	i
OC(COc1ccc(Br)cc1)CN1CCCCCC1 (stereo not given)	+
Brc1ccc(CN2CCN(c3ccccn3)CC2)cc1	i
O=C(COc1ccccc1[N+](=O)[O-])Nc1ccc(-c2nc3ncccc3o2)cc1	i
CC12CC3CC(C)(C1)CC(C(=O)Nc1nccs1)(C3)C2	i
CC(C)NC(=O)c1ccccc1NC(=O)c1ccccc1	i
O=C(CSc1nnc(COc2ccc3c(c2)CCCC3)o1)NCc1ccccc1	i
C1=C(CCNc2nc(N3CCOCC3)nc(N3CCOCC3)n2)CCCC1	i
N#C/C(=C/Nc1ccc(F)cc1)c1nc(-c2ccc3c(c2)OCO3)cs1	i
CC(=O)Nc1cc(S(=O)(=O)Nc2ccccc2)ccc1C	i
Clc1ccccc1-c1nnc(-c2ccccc2)o1	+
C/C=C(\C)CN1CCN(c2cc(C)ccc2C)CC1	i
C(=C\c1ccccc1)/CN1CCN(c2ncccn2)CC1	i
SMILES	Algae TAG accum
CC(=O)N1CCN(C2CCCCCC2)CC1	i
O=C1CC(N2CCN(Cc3ccc4c(c3)OCO4)CC2)C(=O)N1CCc1ccccc1 (stereo not given)	+
COc1ccccc1C(=O)Nc1ccc(-c2ccc([N+](=O)[O-])cc2)cc1	i
CCOc1ccccc1C(=O)NCCNC(=O)c1ccccc1OCC	i
CCN(Cc1ccccc1)C(=O)CSc1ccccc1	i
CCC(C)c1ccccc1OCCNC(C)C (stereo not given)	i
Cc1ccc(OCCCCN2CCCC2)cc1C	+
C=C(C)CN(CC)C(=O)C1CCN(CC2CC=CCC2)CC1 (stereo not given)	+
Cc1cc(C)c(NC(=O)CN2C(=O)c3ccccc3C2=O)c(Cl)c1	i
CN1CC=C(CNc2cccc3c2CCCC3)CC1	+
c1ccc(COc2ccc(OCCCCN3CCOCC3)cc2)cc1	i
O=C(c1ccc(F)cc1)N1CCCCCC1	i
Cc1sc(NC(=O)c2cccs2)c(C(=O)O)c1C	+
CC1CCC(N2CCN(C)CC2)CC1 (stereo not given)	i
Cc1cc(Cl)ccc1NC(=O)C1CCN(C(=O)c2ccccc2C)CC1	i
COc1ccc(NS(=O)(=O)c2ccc(S(N)(=O)=O)cc2)cc1	i
Cc1cc(=O)[nH]c(NCc2ccccc2)n1	i
O=C(C1CCCN(Cc2cccc([N+](=O)[O-])c2)C1)N1CCCCCC1 (stereo not given)	i
Cc1cc(Cl)c(OCCOCCN2CCNCC2)c(Cl)c1	i
COc1cc2c(cc1OC)CN(Cc1ccc(N(C)C)cc1)CC2	i
Cc1ccc(C)c(N2CCN(Cc3ccc(C)s3)CC2)c1	i
CCCN(Cc1ccc([N+](=O)[O-])s1)CC1CC1	i
Cc1cccc(OCCCCN2CCOCC2)c1	+
COc1cc(NC(=O)c2ccccc2)c(OC)cc1NC(=O)CCCOc1ccccc1	i
Cc1nc2sc(-c3ccccc3)cc2c(=O)n1CC(N)=O	i
SMILES	Algae TAG accum
Cc1ccc(-c2nnc(-c3ccccc3Cl)o2)cc1	i
C1CCCN(C2CCN(C3CC4CCC3C4)CC2)CC1 (stereo not given)	i
O=S(=O)(c1ccc(Cl)c(Cl)c1Cl)N1CCN(c2ccc(F)cc2)CC1	+
C/C(=C\c1ccccc1)CN(C)C1CCN(C)CC1	i
O=C(Nc1ccc([N+](=O)[O-])cc1)c1ccccc1Cl	+
Cc1ccc(OCC(=O)Nc2ccc(C(=O)Nc3nccs3)cc2)cc1C	i
COc1ccc(N(CC(=O)Nc2ccc(F)cc2)S(C)(=O)=O)cc1OC	i
Cc1cc(C)nc(NC(=O)CCC(=O)O)c1	i
CC1CCc2c(sc(NC(=O)c3ccc([N+](=O)[O-])cc3Cl)c2C(N)=O)C1 (stereo not given)	i
Cc1cccc(N2CCN(C(=O)Nc3ccccc3)CC2)c1C	i
